# Source: PubChem
# CYP2C9 inh – blocks human cytochrome P450 2C9; P11712; CYP2C9 Supersomes, luciferin-H conversion, luminescence; inhibition, % at 5 µM; hit rate 20% among 96,000;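 active = blocking of liver enzyme CYP2C9 beyond about 50% at 5 µM, limit read from the data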
# CYP2C19 activ – increases human CYP2C19 enzyme activity; recombinant CYP2C19, luciferin-H EGE luminescence; stronger effect = higher value; 0 = fully inhibited enzyme, 1 = untreated enzyme; activation factor at 5 µM; 96,000 tested, under 10 active;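 active = activation factor of at least 2 at 5 µM in the primary screen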;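 note: 0 = wells with 2.5 mM tranylcypromine and 1 = vehicle-only wells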
# Target sequence (P33261 whole entry, looked up): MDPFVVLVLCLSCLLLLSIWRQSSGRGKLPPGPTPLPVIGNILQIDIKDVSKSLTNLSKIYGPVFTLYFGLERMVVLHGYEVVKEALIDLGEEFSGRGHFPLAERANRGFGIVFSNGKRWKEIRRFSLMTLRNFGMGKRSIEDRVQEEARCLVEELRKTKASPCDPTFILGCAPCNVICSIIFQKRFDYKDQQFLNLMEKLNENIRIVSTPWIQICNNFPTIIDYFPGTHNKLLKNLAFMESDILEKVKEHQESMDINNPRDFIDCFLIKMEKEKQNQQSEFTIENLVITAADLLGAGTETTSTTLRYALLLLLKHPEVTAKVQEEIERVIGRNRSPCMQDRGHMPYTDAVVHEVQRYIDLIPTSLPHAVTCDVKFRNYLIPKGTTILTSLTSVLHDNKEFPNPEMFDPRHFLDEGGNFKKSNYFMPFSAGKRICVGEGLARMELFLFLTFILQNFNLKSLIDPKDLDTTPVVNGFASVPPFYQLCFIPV
# CYP2C9 act – CYP2C9 (human) activation | recombinant CYP2C9, luciferin-H conversion, luminescence; stronger effect = higher value; factor 1 = untreated enzyme, 0 = blocked | activation factor at 5 µM | hit rate 1.4% among 96,000 | AID 1024;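 active = activation factor of 2 or more for CYP2C9 at a 5 µM dose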;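 note: 0 = sulfaphenazole-blocked wells and 1 = vehicle-only wells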
# PostGolgi yeast – growth inhibition of a yeast mutant, post-Golgi transport screen | AID 739 | post-Golgi transport phenotypic cell assay | hit rate 0.9% among 98,000 | inhibition, % at 10 µM;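 note: yeast cells grown in 1536-well plates; yeast grown about 18 h at 30C before absorbance read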
# CYP2C19 inhib – blocks human cytochrome P450 2C19. inhibition, % at 5 µM. CYP2C19 Supersomes, luciferin-H EGE luminescence, 30 min. AID 778. hit rate 21% among 96,000;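 active = CYP2C19 inhibition above a set limit at 5 µM in the primary screen, cut at about 50% in these data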;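 note: plate controls were negative control wells for no effect and 2.5 mM tranylcypromine positive control for full effect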
# PostGolgi ctrl – growth of the yeast control strain, post-Golgi counter-screen. efflux-deficient yeast background strain, growth absorbance A615, 16 h. inhibition, % at 10 µM. hit rate 5% among 98,000
# Active calls of the source: *; nt = no result shown. Compounds with a hit are over-represented: about 32% of the library has one in this group of screens. Cut-off read from the data, not from the text of the source, unless noted: active = inhibition above about 30%; inactive = the rest.
SMILES,CYP2C9 inh,CYP2C19 activ,CYP2C9 act,PostGolgi yeast,CYP2C19 inhib,PostGolgi ctrl
Cc1ccccc1C(=O)N1CCN(c2ccc([N+](=O)[O-])c(NCc3ccco3)c2)CC1,34,0.8,0.7,5,21,27
Cc1cc(C)n2c(Br)c(CSc3nc4ccccc4o3)nc2n1,13,0.8,0.9,-2,17,2
COc1ccc(C(=O)C/C(=C\C(=O)c2ccc(C)cc2)c2ccccc2)cc1,74*,0.5,0.3,-5,48,4
Cn1c(=O)c2c(-c3ccc(C(C)(C)C)cc3)n(N3CCOCC3)cc2n(C)c1=O,-8,0.9,1.1,-4,9,9
Cc1noc(C)c1C(=O)NC1CCCc2ccccc21 (stereo not given),30,0.8,0.7,15,25,0
CC(C)N(Cc1nc(-c2ccccc2)no1)C(=O)Cc1ccccc1,71*,0.1,0.3,-8,89*,29
FC(F)(F)C1CC(c2cccs2)Nc2ncnn21 (stereo not given),8,0.9,0.9,10,6,17
CCc1nnc(N/N=C/c2c(Cl)cccc2Cl)n1N,-11,0.4,1.1,0,63*,7
CN(C)C(CNC(=O)CSc1nnc(-c2ccco2)o1)c1ccccc1 (stereo not given),nt,nt,nt,1,nt,1
Cc1c(NC(=O)c2cc3ccccc3oc2=O)c(=O)n(-c2ccccc2)n1C,4,1,1,5,-4,4
Cc1cc(NC(=O)CC(CN(C)S(=O)(=O)c2ccccc2)c2ccccc2)no1 (stereo not given),46,0.1,0.5,10,88*,-1
O=C(NCCCCc1ccccc1)C12CN(Cc3ccccc3)CC1C(c1ccc([N+](=O)[O-])cc1)=NO2 (stereo not given),58*,0.2,0.4,-3,78*,1
Cn1c(-c2ccc3c(c2)OCO3)cnc1NCc1ccc(Cl)cc1,99*,0.3,0,16,66*,2
Clc1ccc(Sc2ccc(/C=N/n3cnnc3)o2)cc1,48,0.2,0.5,6,77*,23
O=C(NC1CCS(=O)(=O)C1)c1ccc(-c2ccc(Br)cc2)o1 (stereo not given),9,0.8,0.9,1,22,4
Cc1ccnc2nc(C(=O)NCCc3ccc(F)cc3)nn12,-22,0.8,1.2,7,15,0
Cc1onc(-c2ccccc2Cl)c1C(=O)NCc1nc(-c2ccccc2)no1,41,0.3,0.6,12,67*,13
Cc1cc(C)c2c(c1)-c1cc(C)nn1C(c1ccc3c(c1)OCO3)N2 (stereo not given),20,0.7,0.8,16,33,47*
O=c1c2nnn(Cc3ccc(Cl)cc3)c2ncn1Cc1ccc(F)cc1,-6,0.9,1.1,-5,7,1
Cc1ccc2c(c1)sc[n+]2Cc1ccccc1,68*,0.3,0.3,8,66*,11
COC(=O)c1ccc(NC(=O)CSc2nc(C)cc(=O)[nH]2)cc1,17,1,0.8,-3,0,3
C=CCNc1ncnc2c1ncn2C1OC(CO)C(O)C1O (stereo not given),13,1,0.9,-2,4,1
CCN1C(=O)c2ccccc2S(=O)c2ccc(C(=O)NCCCN3CCCC3=O)cc21 (stereo not given),14,1.1,0.9,0,-14,5
O=C(COC(=O)c1cc(-c2cccs2)nc2ccccc12)NCc1ccco1,90*,0.5,0.1,-6,54*,16
O=C1C2C3C=CC(CC3)C2C(=O)N1/N=C/c1ccc(O)cc1 (stereo not given),-96,0.7,2*,-4,28,20
SMILES,CYP2C9 inh,CYP2C19 activ,CYP2C9 act,PostGolgi yeast,CYP2C19 inhib,PostGolgi ctrl
Cn1c(SCC(=O)C(C)(C)C)nnc1-c1cccnc1,-11,1.1,1.1,-10,-12,-13
COc1ccc(Cn2nnnc2CN(Cc2cc3cc(C)ccc3[nH]c2=O)C2CCCC2)cc1,25,0.7,0.7,7,25,0
Cc1ccc(-n2nnnc2SCC(=O)Nc2ccc3c(c2)COC3=O)cc1C,-3,0.8,1,-3,20,4
CCOC(=O)N1CCN(S(=O)(=O)c2c(C)cc(C)cc2C)CC1,50*,0.8,0.5,2,23,4
Cc1cc2n(n1)C(c1cccs1)Nc1ccccc1-2 (stereo not given),35,0.7,0.7,2,30,3
O=C(CCn1c(=O)sc2ccccc21)Nc1nc2ccccc2s1,80*,0.8,0.2,-4,18,60*
CC(C)n1c(=S)[nH]c2c1c(=O)[nH]c(=O)n2C,9,1,0.9,1,4,1
CC(C)CN(C(=O)c1nn(C)c(=O)c2ccccc12)c1nc2ccccc2s1,77*,0.5,0.2,2,53*,17
Cc1ccc(C)c(NC(=S)N2CCC(N(C)CC3CCCO3)CC2)c1 (stereo not given),2,1,1,-1,2,8
Cc1cccc(NCc2ccccc2O)c1,51*,0.1,0.5,-17,92*,5
COc1ccc(C(=O)Nn2c(SCC(=O)NCc3ccco3)nc3ccccc3c2=O)cc1,80*,0.9,0.2,5,13,2
CCOc1ccc(-c2ncncc2-c2ccc(OC)cc2)c(O)c1,54*,0.7,0.5,3,33,20
Oc1c(Br)cc(C2N=C(c3ccccc3Cl)NO2)cc1Br (stereo not given),24,0.7,0.8,-17,26,27
Cc1nn(Cc2ccc(Cl)cc2)c(C)c1NC(=O)CSc1nc2c(c(C(F)(F)F)n1)CCc1ccccc1-2,72*,0.7,0.3,2,28,-5
CCCN1CCN(CCCNC(=O)CCNC(=O)Cn2ccc3ccccc3c2=O)CC1,-10,1.2,1.1,-3,-17,-10
O=C(Cn1cc2c(n1)CCCC2)NCC1CCCO1 (stereo not given),-41,0.7,1.4,-2,31,4
CCOC(=O)C1CCCN(c2c(NCCCN(CC)c3ccccc3)c(=O)c2=O)C1 (stereo not given),8,0.7,0.9,2,35,35*
CCC(C)NCCOCCOc1ccccc1-c1ccccc1 (stereo not given),-9,0.6,1.1,0,35,8
Cc1cccc(C)c1NC(=O)CSc1nc2ccccc2c(=O)[nH]1,17,0.7,0.8,0,26,0
COc1cc(OC)c(C2=NOC(C(=O)NCc3ccc4c(c3)OCO4)C2)cc1Cl (stereo not given),-16,0.1,1.2,3,93*,9
COc1cc(/C=C2\SC(c3ccc(C)cc3)=NC2=O)cc(OC)c1O,82*,0.3,0.2,-2,71*,17
C=CCOc1c(Cl)cc(/C=N/O)cc1OC,39,0,0.6,0,98*,11
CCOCCCNC(=O)C(C)NS(=O)(=O)c1ccc(C)cc1 (stereo not given),-4,1,1,-2,2,2
CSc1ncccc1C(=O)OCC(=O)NC(N)=O,-33,1.2,1.3,12,-24,8
COc1ccccc1NC(=O)CSc1nnc(-c2ccncc2)n1CC1CCCO1 (stereo not given),10,1,0.9,2,2,14
CCOc1ccc(C(=O)NCC(=O)OCC(=O)N2C(C)CCCC2C)cc1 (stereo not given),8,0.8,0.9,9,18,8
